Measurements as given in PubChem BioAssay AID1159580 (chemical genetic matrix, 2015).
Values joined by “and” are separate entries in the source; they are usually repeats but may differ in a detail not shown here. Equal entries are not always repeated. Among all 5,500 compounds or so, about 2,000 (36%) were called active. Not shown: some 18% with an inconclusive outcome. No stated cut-off is given here; in the data, active means normalized growth mostly below about 0.91 (no sharp cut-off); inconclusive means no clear call, values can overlap the other calls; inactive means mostly above about 0.92. Some of the results follow.

Assay: chemical genetic growth profiling, strain panel (AID 1159580);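 further: tested at 20 µM; growth read once vehicle control cultures reached saturation at 30 °C; 1 = growth at the plate median or of vehicle wells; lower values mean less growth of the strain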
Settings: growth OD

Measured: normalized growth

NCCc1c[nH]c2ccccc12
inactive: S. cerevisiae deletion strains, locus YJR075W, strain HOC1, active compounds read low 1.01 and 0.992 | S. cerevisiae deletion strains, locus YKL009W, strain mrt4, active compounds read low 0.991 | S. cerevisiae deletion strains, locus YKL068W, active compounds read low 0.987 | S. cerevisiae deletion strains, locus YKL085W, strain MDH1 (second series), active compounds read low 0.996 | S. cerevisiae deletion strains, locus YKL085W, strain MDH1, active compounds read low 0.996 | S. cerevisiae deletion strains, locus YKL160W, strain elf1, active compounds read low 0.968 | S. cerevisiae deletion strains, locus YKL190W, strain CNB1, active compounds read low 0.996 | S. cerevisiae deletion strains, locus YKR001C, strain vps1, active compounds read low 0.987 | S. cerevisiae deletion strains, locus YKR026C, strain gcn3, active compounds read low 0.958 | S. cerevisiae deletion strains, locus YKR091W, strain srl3, active compounds read low 0.976 | S. cerevisiae deletion strains, locus YLL001W, strain dnm1, active compounds read low 0.958 | S. cerevisiae deletion strains, locus YLL026W, active compounds read low 0.941 | S. cerevisiae deletion strains, locus YLL041C, strain sdh2, active compounds read low 0.965 | S. cerevisiae deletion strains, locus YLR027C, strain aat2, active compounds read low 0.974 | S. cerevisiae deletion strains, locus YLR039C, strain RIC1, active compounds read low 0.988 | S. cerevisiae deletion strains, locus YLR058C, strain SHM2, active compounds read low 0.975 | S. cerevisiae deletion strains, locus YLR102C, strain apc9, active compounds read low 0.996 | S. cerevisiae deletion strains, locus YLR113W, strain HOG1, active compounds read low 0.999 | S. cerevisiae deletion strains, locus YLR221C, strain rsa3, active compounds read low 0.998 | S. cerevisiae deletion strains, locus YLR258W, strain gsy2, active compounds read low 0.965 | S. cerevisiae deletion strains, locus YLR262C, strain YPT6 (second series), active compounds read low 0.956 | S. cerevisiae deletion strains, locus YLR262C, strain YPT6, active compounds read low 0.934 | S. cerevisiae deletion strains, locus YLR268W, strain sec22, active compounds read low 1.06 | S. cerevisiae deletion strains, locus YLR320W, strain mms22, active compounds read low 0.985 | S. cerevisiae deletion strains, locus YLR330W, strain CHS5, active compounds read low 0.973 | S. cerevisiae deletion strains, locus YLR342W, strain FKS1 (second series), active compounds read low 0.986 | S. cerevisiae deletion strains, locus YLR342W, strain FKS1, active compounds read low 0.972 | S. cerevisiae deletion strains, locus YLR357W, strain rsc2, active compounds read low 0.987 | S. cerevisiae deletion strains, locus YLR370C, strain arc18, active compounds read low 0.94 | S. cerevisiae deletion strains, locus YLR371W, strain rom2, active compounds read low 0.982 | S. cerevisiae deletion strains, locus YLR384C, strain iki3, active compounds read low 0.949 | S. cerevisiae deletion strains, locus YLR418C, strain cdc73, active compounds read low 0.99 | S. cerevisiae deletion strains, locus YML016C, strain PPZ1, active compounds read low 0.99 | S. cerevisiae deletion strains, locus YML032C, strain rad52, active compounds read low 1.01 | S. cerevisiae deletion strains, locus YML120C, strain ndi1, active compounds read low 0.962 | S. cerevisiae deletion strains, locus YML124C, strain tub3, active compounds read low 0.988 | S. cerevisiae deletion strains, locus YMR058W, strain fet3, active compounds read low 0.96 | S. cerevisiae deletion strains, locus YMR078C, strain ctf18, active compounds read low 0.986 | S. cerevisiae deletion strains, locus YMR125W, strain sto1, active compounds read low 0.96 | S. cerevisiae deletion strains, locus YMR129W, active compounds read low 0.973 | S. cerevisiae deletion strains, locus YMR205C, strain PFK2, active compounds read low 0.975 | S. cerevisiae deletion strains, locus YMR223W, strain ubp8, active compounds read low 0.955 | S. cerevisiae deletion strains, locus YMR231W, strain pep5, active compounds read low 0.97 | S. cerevisiae deletion strains, locus YMR263W, strain SAP30, active compounds read low 0.995 | S. cerevisiae deletion strains, locus YMR307W, strain GAS1, active compounds read low 0.987 | S. cerevisiae deletion strains, locus YNL067W, strain RPL9B, active compounds read low 1.03 | S. cerevisiae deletion strains, locus YNL071W, strain lat1, active compounds read low 0.973 | S. cerevisiae deletion strains, locus YNL128W, strain TEP1, active compounds read low 0.976 | S. cerevisiae deletion strains, locus YNL153C, strain GIM3, active compounds read low 1.02 | S. cerevisiae deletion strains, locus YNL175C, strain NOP13, active compounds read low 1 | S. cerevisiae deletion strains, locus YNL183C, strain NPR1, active compounds read low 0.97 | S. cerevisiae deletion strains, locus YNL197C, strain WHI3, active compounds read low 0.989 | S. cerevisiae deletion strains, locus YNL209W, strain ssb2, active compounds read low 0.96 | S. cerevisiae deletion strains, locus YNL224C, strain SQS1, active compounds read low 1 | S. cerevisiae deletion strains, locus YNL233W, strain BNI4, active compounds read low 1.01 | S. cerevisiae deletion strains, locus YNL248C, strain rpa49, active compounds read low 0.986 | S. cerevisiae deletion strains, locus YNL250W, strain rad50, active compounds read low 0.974 | S. cerevisiae deletion strains, locus YNL271C, strain bni1, active compounds read low 0.994 | S. cerevisiae deletion strains, locus YNL298W, strain CLA4, active compounds read low 0.995 | S. cerevisiae deletion strains, locus YNL307C, strain MCK1, active compounds read low 0.984 | S. cerevisiae deletion strains, locus YNL322C, strain KRE1 (second series), active compounds read low 0.943 | S. cerevisiae deletion strains, locus YNL322C, strain KRE1, active compounds read low 0.988 | S. cerevisiae deletion strains, locus YNR049C, strain mso1, active compounds read low 0.959 | S. cerevisiae deletion strains, locus YNR052C, strain pop2, active compounds read low 0.985 | S. cerevisiae deletion strains, locus YOL006C, strain TOP1, active compounds read low 1.05 | S. cerevisiae deletion strains, locus YOL012C, strain htz1 1.16 | S. cerevisiae deletion strains, locus YOL147C, strain pex11, active compounds read low 0.988 | S. cerevisiae deletion strains, locus YOR001W, strain rrp6, active compounds read low 0.971 | S. cerevisiae deletion strains, locus YOR061W, strain CKA2, active compounds read low 0.97 | S. cerevisiae deletion strains, locus YOR069W, strain VPS5, active compounds read low 0.992 | S. cerevisiae deletion strains, locus YOR070C, strain gyp1, active compounds read low 0.982 | S. cerevisiae deletion strains, locus YOR080W, strain dia2, active compounds read low 0.959 | S. cerevisiae deletion strains, locus YOR083W, strain WHI5 (second series), active compounds read low 0.966 | S. cerevisiae deletion strains, locus YOR083W, strain WHI5, active compounds read low 0.982 | S. cerevisiae deletion strains, locus YOR106W, strain vam3, active compounds read low 0.942 | S. cerevisiae deletion strains, locus YOR136W, strain idh2, active compounds read low 0.978 | S. cerevisiae deletion strains, locus YOR144C, strain elg1, active compounds read low 0.999 | S. cerevisiae deletion strains, locus YOR184W, strain ser1, active compounds read low 1 | S. cerevisiae deletion strains, locus YOR231W, strain MKK1, active compounds read low 0.979 | S. cerevisiae deletion strains, locus YOR265W, strain rbl2, active compounds read low 0.954 | S. cerevisiae deletion strains, locus YOR270C, strain vph1, active compounds read low 0.892 | S. cerevisiae deletion strains, locus YOR290C, strain snf2, active compounds read low 0.959 | S. cerevisiae deletion strains, locus YOR316C, strain cot1, active compounds read low 0.995 | S. cerevisiae deletion strains, locus YPL051W, strain arl3, active compounds read low 0.973 | S. cerevisiae deletion strains, locus YPL055C, strain LGE1, active compounds read low 0.99 | S. cerevisiae deletion strains, locus YPL078C, strain atp4, active compounds read low 0.943 | S. cerevisiae deletion strains, locus YPL106C, strain sse1, active compounds read low 0.916 | S. cerevisiae deletion strains, locus YPL240C, strain hsp82, active compounds read low 0.962 | S. cerevisiae deletion strains, locus YPL241C, strain CIN2, active compounds read low 0.99 and 0.999 | S. cerevisiae deletion strains, locus YPL256C, strain CLN2, active compounds read low 0.951 | S. cerevisiae deletion strains, locus YPR119W, strain clb2, active compounds read low 0.992 | S. cerevisiae deletion strains, locus YPR141C, strain kar3, active compounds read low 0.983 | S. cerevisiae deletion strains, locus YPR163C, strain tif3, active compounds read low 0.986 | S. cerevisiae deletion strains, locus YPR167C, strain met16, active compounds read low 0.994 | S. cerevisiae deletion strains, strain wtn01, active compounds read low 1.02 | S. cerevisiae strains, strain wild type, active compounds read low 0.987
